Assay: modulators of HCV replicon luciferase signal, primary screen, HCV replication inhibitor project, Huh7 cells, luciferase reporter (AID 1109);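 further: huh7 hepatoma cells harbouring a luciferase neomycin HCV replicon reporter; luciferase luminescence as measure of HCV replicon replication; test concentration not given here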
Conditions: 48 h, higher = more signal

SMILES	z-score
O=C1C[C@@H](O)[C@@H](O)[C@@H]2[C@@H]3C(=O)N(c4ccc(F)cc4F)C(=O)[C@@H]3CC[C@H]12	-0.313
Cc1cc(C)c(-c2cc([C@H](C)ON=C[C@@H](C)[C@H](OCc3ccccc3)C(C)C)on2)c(C)c1	-2.06
CCN1C(=O)[C@H]2[C@H]3[C@H](O)[C@H](O)CC(=NOCC=C(C)CCC=C(C)C)[C@@H]3CC[C@H]2C1=O	-0.44
CC(CCC(=O)OC[C@H]1O[C@H](C#Cc2ccccc2)C=C[C@@H]1Oc1ccc(C)cc1)=NOC[C@@H](C)[C@H](OCc1ccccc1)C(C)C	-0.982
CCOC(=O)CCN1C(=O)[C@H]2[C@H]3[C@H](O)[C@H](O)CC(=NO[C@@H]4O[C@H](CO)[C@@H](O)[C@H](O)[C@H]4O)[C@H]3CC[C@H]2C1=O	0.587
CC1(C)O[C@H]2OC([C@H](O)CON3C(=O)c4ccccc4C3=O)[C@H](O)[C@H]2O1 (stereo partly specified)	-0.585
CC(CCN1CCc2nc(-c3ccccc3)c(-c3ccccc3)cc2C1)=NO[C@H](C)c1cn([C@H](CO)Cc2ccccc2)nn1	-2.3
CON=C(C)CCN1CCCc2nc(C)c(C)cc21	0.115
CC(=O)OC[C@H]1O[C@@H](ON=C(C)CCC(=O)OC[C@H]2O[C@H](C#Cc3ccccc3)C=C[C@@H]2Oc2ccc(C)cc2)[C@H](OC(C)=O)[C@@H](OC(C)=O)[C@@H]1OC(C)=O	-1.2
CCN1C(=O)[C@H]2[C@H]3[C@H](O)[C@H](O)CC(=NO[C@H](C)c4cn([C@H](CO)Cc5ccccc5)nn4)[C@@H]3CC[C@H]2C1=O	-1.02
CC(=O)OC[C@H]1O[C@@H](ON=C(C)C)[C@H](OC(C)=O)[C@@H](OC(C)=O)[C@@H]1OC(C)=O	-0.563
CC(C)CON=C1C[C@@H](O)[C@@H](O)[C@@H]2[C@@H]3C(=O)N(c4ccc(F)cc4F)C(=O)[C@@H]3CC[C@@H]12	-0.049
C=C(C)C(=O)OC[C@H]1CN2[C@@H](CC[C@@H](C)[C@@H]2c2ccc(Br)cc2)C(=O)O1	1.25
CC(CCN1CCCc2nc(C)c(C)cc21)=NOC[C@@H](O)COCc1ccco1	-0.62
O=C1C=C[C@@H](O)[C@@H]2[C@@H]3C(=O)N(Cc4ccc5c(c4)OCO5)C(=O)[C@@H]3CC[C@@H]12	-0.322
CC(C)(C)N1C(=O)[C@H]2[C@H]3[C@H](O)[C@H](O)CC(=NOC[C@@H](O)COCc4ccco4)[C@@H]3CC[C@H]2C1=O	-0.287
C=CC[C@@H]1C=CC(ON=C(C)C)[C@@H](CO)O1 (stereo partly specified)	0.931
CCC1=NOC(CCC2CC(OC(=O)NCc3cccc4c3OCO4)CC3(CCCC(COC(=O)NCCc4ccc(Cl)cc4)O3)O2)C1 (stereo unspecified)	-0.0374

SMILES	z-score
C#CCCCON=C1C[C@@H](O)[C@@H](O)[C@@H]2[C@@H]3C(=O)N(C4CCCCC4)C(=O)[C@@H]3CC[C@@H]12	-0.0098
CC(=O)OC[C@H]1O[C@H](CC=NOC[C@@H](O)COCc2ccco2)C=C[C@@H]1OC(C)=O	0.586
CC(C)=NOC(C)CN1CCCc2nc(C)c(C)cc21 (stereo unspecified)	0.302
CCOC(=O)[C@H](Cc1ccccc1)NC(=O)CCC1CC(OC(=O)NCc2cccc3ccccc23)CC2(CCCC(COC(=O)NCC3CCCCC3)O2)O1 (stereo partly specified)	-1.48
O=C1C[C@H](c2ccccc2)[C@H](c2ccc(Br)cc2)O1	0.588
COC(=O)[C@H](C)NC(=O)CCC1CC(OC(=O)NCCc2ccc(F)cc2)CC2(CCCC(COC(=O)NCC3CCCCC3)O2)O1 (stereo partly specified)	-1.34
CN1CCc2nc(-c3ccccc3)c(-c3ccccc3)cc2C1	0.179
CC#CCOCCC=C1c2ccccc2[C@@H](OC)[C@@H]1C	-0.692
C#CCCCON=C1C[C@@H](O)[C@@H](O)[C@@H]2[C@@H]3C(=O)N(C[C@@H]4CCCO4)C(=O)[C@@H]3CC[C@H]12	0.403
O=C1[C@H]2[C@H]3[C@H](O)[C@H](O)CC(=NO[C@@H]4O[C@H](CO)[C@@H](O)[C@H](O)[C@H]4O)[C@H]3CC[C@H]2C(=O)N1c1ccc(F)cc1F	0.29
CCCNC(=O)OC[C@H]1O[C@H](CCON=C2C[C@@H](O)[C@@H](O)[C@@H]3[C@@H]4C(=O)N(CC)C(=O)[C@@H]4CC[C@@H]23)C=C[C@@H]1Oc1ccc(OC)cc1	-1.33
CC(C)=CCCC(C)=CCON=C1C[C@@H](O)[C@@H](O)[C@@H]2[C@@H]3C(=O)N(c4cccc(Oc5ccccc5)c4)C(=O)[C@@H]3CC[C@H]12	0.237
COc1ccc(OC[C@@H](CO)OC)cc1	-0.719
COc1ccc(OC[C@H]2CN3[C@@H](CC[C@@H](C)[C@@H]3c3ccc(Br)cc3)C(=O)O2)cc1	-0.757
Cc1ccc(S(=O)(=O)N[C@@H]2COC(=O)CC=C[C@@H](C)[C@H](NS(=O)(=O)c3ccc(C)cc3)COC(=O)[C@H](C)NC(=O)CC=C[C@H]2C)cc1	0.311
CC(C)CON=C1C[C@@H](O)[C@@H](O)[C@@H]2[C@@H]3C(=O)N(C(C)(C)C)C(=O)[C@@H]3CC[C@@H]12	-0.851
CCOC(=O)CCN1C(=O)[C@H]2[C@H]3[C@H](O)[C@H](O)CC(=O)[C@@H]3CC[C@H]2C1=O	-0.408
CCOC(=O)[C@H](CC(C)C)NC(=O)CCC1CC(OC(=O)NCc2ccc3c(c2)OCO3)CC2(CCCC(COC(=O)NCCC(C)C)O2)O1 (stereo partly specified)	0.752

Source: PubChem BioAssay
